The list is a sample of the results.
B2AR arrestin ag – beta-arrestin recruitment by human beta2-adrenergic receptor ligands; P07550; HTLA Tango cells, beta-arrestin recruitment, luciferase luminescence, 18 h; Potency, µM (top dose mostly 46.1 µM), hits mostly activators; 44,000 tested, under 10 active;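 further: potency means the concentration at half of the fitted maximal effect; 0% = DMSO and full agonism = EC100 isoproterenol or metaproterenol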
Target sequence (P07550 whole entry, looked up): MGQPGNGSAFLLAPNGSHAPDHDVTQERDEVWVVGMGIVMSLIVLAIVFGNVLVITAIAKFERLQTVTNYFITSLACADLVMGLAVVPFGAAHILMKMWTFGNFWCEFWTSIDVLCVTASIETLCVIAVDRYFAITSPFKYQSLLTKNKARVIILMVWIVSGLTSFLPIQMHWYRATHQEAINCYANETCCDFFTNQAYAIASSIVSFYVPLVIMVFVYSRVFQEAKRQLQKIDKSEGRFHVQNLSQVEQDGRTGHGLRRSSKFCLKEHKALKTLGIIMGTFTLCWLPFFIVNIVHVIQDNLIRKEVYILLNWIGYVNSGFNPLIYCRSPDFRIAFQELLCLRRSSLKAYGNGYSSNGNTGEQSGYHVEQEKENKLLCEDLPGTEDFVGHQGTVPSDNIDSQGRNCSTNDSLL
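Tango cells (recombinant beta2-AR, beta-arrestin, tTA-driven luciferase), 1500/well in DMEM 1% FBS, treated 18 h at 37 °C with compounds up to 46 µM; luciferin mix added, luminescence read after 15 min; %activity curves fitted and curve-classed.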
GALK inh – inhibitors of human galactokinase (GALK). AID 1347072. recombinant GALK, Kinase-Glo ATP luminescence, 1 h. P51570. Potency, µM (series often up to 57.5 µM), inactives show at the top dose activity, negative = inhibition, hits mostly inhibitors. 44,000 tested, under 10 active;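 further: plate controls were full GALK reaction for no effect and reaction lacking GALK for full effect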
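Human GALK (5 nM) was incubated with 35 uM ATP and 100 uM galactose in 20 mM HEPES pH 8.0 with MgCl2, NaCl, DTT and BSA for 1 h at room temperature. Remaining ATP was measured by Kinase-Glo Plus luminescence.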
PTAP-TSG101 blk – blocks PTAP binding to human TSG101, validation. Potency, µM (highest dose often 115 µM), most hits filed as inhibitors. Q99816. Fluorescence polarization, FITC-PTAP peptide/Tsg101, 20 min. 44,000 tested, under 10 active; further: potency means the concentration at half of the fitted maximal effect; 0% is about no effect
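qHTS FP binding, 20 min r.t.: 10 uM Tsg101 domain + 50 nM FITC-PTAP peptide, pH 7.5 HEPES buffer with TCEP and EDTA.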
Numbers without * were called inactive. The call rests on the fitted dose curve; in most records, active means well fitted curve in the direction sought with a large enough effect; inconclusive means small, poorly fitted or top-dose-only effect, or another doubt; inactive means no such curve, though single readings can be large; an effect the other way counts as inactive or inconclusive.

How did CN1C(=O)c2ccccc2Sc2ccc(NC(=O)N3CCN(c4ccc(F)cc4)CC3)cc21 do in these assays?
B2AR arrestin ag: inactive; GALK inh: -2.2%; PTAP-TSG101 blk: inactive

How did Cc1ccc(Nc2ccc(N3CCN(C(=O)c4cccc([N+](=O)[O-])c4)CC3)nn2)cc1 do in these assays?
B2AR arrestin ag: inactive; GALK inh: -5.0%; PTAP-TSG101 blk: inactive

How did COc1cccc(-n2cc(C(=O)Nc3ccccc3C(N)=O)c3ccccc3c2=O)c1 do in these assays?
B2AR arrestin ag: inactive; GALK inh: 0.0%; PTAP-TSG101 blk: inactive

Results for Cc1ccc(-c2c(C)n3c4c(=O)n(C)c(=O)n(C)c4nc3n2CCCO)cc1 ?
B2AR arrestin ag: inactive; GALK inh: 3.8%; PTAP-TSG101 blk: inactive

How did C=CCc1ccccc1OCCSc1nc(-c2ccccc2F)nc2cc(=O)[nH]n12 do in these assays?
B2AR arrestin ag: inactive; GALK inh: 1.2%; PTAP-TSG101 blk: inactive

How did COCC(=O)N1CCc2cc(OC)c(OC)cc2C1COc1ccc2c(C)cc(=O)oc2c1 (stereo unspecified) do in these assays?
B2AR arrestin ag: inactive; GALK inh: 5.2%; PTAP-TSG101 blk: inactive

How did COc1ccc(CCNc2oc(COc3ccc(Cl)cc3)nc2C#N)cc1OC do in these assays?
B2AR arrestin ag: inactive; GALK inh: 2.2%; PTAP-TSG101 blk: inactive

How did CCc1ccc(OCC(=O)Nc2ccc3c(c2)c2ccccc2n3CC)c(Br)c1 do in these assays?
B2AR arrestin ag: inactive; GALK inh: 1.5%; PTAP-TSG101 blk: inactive

How did Cc1ccc(NC(=O)c2ccc(N(Cc3ccccc3)S(C)(=O)=O)cc2)cc1 do in these assays?
B2AR arrestin ag: inactive; GALK inh: -5.1%; PTAP-TSG101 blk: inactive

How did CCOc1ccc(NC(=O)CSc2nnc(CNC(=O)C34CC5CC(CC(C5)C3)C4)n2CC)cc1 do in these assays?
B2AR arrestin ag: inactive; GALK inh: -2.0%; PTAP-TSG101 blk: inactive

What do the screens show for `CN(C)CCN(Cc1ccco1)C(=O)c1cc2c(s1)-c1ccccc1OC2`?
B2AR arrestin ag: inactive; GALK inh: -1.2%; PTAP-TSG101 blk: inactive

What do the screens show for `COC(=O)c1sccc1S(=O)(=O)N1CCN(c2ccc(C(C)=O)cc2)CC1`?
B2AR arrestin ag: inactive; GALK inh: -0.1%; PTAP-TSG101 blk: inactive

What do the screens show for `CCOC(=O)c1ccc(N2C(=O)c3n[nH]c(-c4ccco4)c3C2c2ccc(OC)cc2OC)cc1` (stereo unspecified)?
B2AR arrestin ag: inactive; GALK inh: 0.4%; PTAP-TSG101 blk: inactive

Results for CCCCN(CCCC)CCCNC(=O)Cn1cc2c(n1)-c1c(oc(C(=O)N3CCCC3)c1C)CC2 ?
B2AR arrestin ag: inconclusive; GALK inh: -0.5%; PTAP-TSG101 blk: inactive

Results for CCc1ccc(-c2nc(CS(=O)CC(=O)NCCc3ccc(C)cc3)c(C)o2)cc1 (stereo unspecified) ?
B2AR arrestin ag: inactive; GALK inh: -2.2%; PTAP-TSG101 blk: inactive

How did COc1cccc(C(=O)Nc2cccc(C(=O)OCc3cc(=O)n4nc(C5CC5)sc4n3)c2)c1 do in these assays?
B2AR arrestin ag: inactive; GALK inh: -2.6%; PTAP-TSG101 blk: inactive

Results for COc1cc(NC(=O)c2ccc(-n3cnc4cccnc43)cc2)cc(OC)c1 ?
B2AR arrestin ag: inactive; GALK inh: 4.3%; PTAP-TSG101 blk: inactive

What do the screens show for `COc1ccc(Nc2ncc(C(=O)N3CCN(c4cccc(Cl)c4)CC3)c3ccccc23)cc1`?
B2AR arrestin ag: inactive; GALK inh: 0.0%; PTAP-TSG101 blk: inactive

What do the screens show for `CCOc1cccc(C2c3c(oc4ccc(F)cc4c3=O)C(=O)N2CCOC)c1` (stereo unspecified)?
B2AR arrestin ag: inactive; GALK inh: 1.8%; PTAP-TSG101 blk: inactive

How did Cc1ccccc1CN1C(=O)C(O)(CC(=O)c2ccccc2)c2cc(Cl)ccc21 (stereo unspecified) do in these assays?
B2AR arrestin ag: inconclusive; GALK inh: -4.4%; PTAP-TSG101 blk: inactive

Results for NC(=O)Cn1c(=O)n(CCCCCC(=O)NCc2ccccc2)c(=O)c2sccc21 ?
B2AR arrestin ag: inactive; GALK inh: -6.7%; PTAP-TSG101 blk: inactive

What do the screens show for `O=C(Nc1ccc2nn(-c3ccccc3)nc2c1)c1ccc(-c2cccc(Cl)c2)o1`?
B2AR arrestin ag: inactive; GALK inh: -1.8%; PTAP-TSG101 blk: inactive

How did O=C(NCc1ccc(Cl)cc1)C1CCCN(c2nc3ccccc3n3cccc23)C1 (stereo unspecified) do in these assays?
B2AR arrestin ag: inactive; GALK inh: 3.8%; PTAP-TSG101 blk: inactive

Results for CCOc1ccc(S(=O)(=O)N(C(=O)c2ccncc2)c2ccc3oc(C)c(C(=O)OC)c3c2)cc1 ?
B2AR arrestin ag: inactive; GALK inh: 0.4%; PTAP-TSG101 blk: inactive

Screening results: PubChem BioAssay, National Center for Advancing Translational Sciences (NCATS)
